# Source: PubChem
# Epigenetic derep: epigenetic control regulation, reporter derepression. Potency, µM (top dose mostly 53.9 µM), inactives show top-dose GFP activation, usual class: activators. murine LDR cells, GFP reporter derepression, 30 h. AID 1865. 280,000 tested, 0.2% active; note: % of control where 0% means no effect; nearly all actives have a fitted effect of over 60% in size
#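 Reporter derepression read as number of fluorescent GFP-positive objects, 20-120 um in size, counted by laser-scanning cytometer. Mouse LDR line with an epigenetically silenced CMV-GFP locus; compound incubation 30 h, 37 C.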
# Nrf2 inh: Nrf2 pathway inhibition | A549 ARE-Fluc reporter, luciferase luminescence, 18-24 h | Potency, µM (doses to about 46 µM), for inactives: top-dose activity change, negative = inhibition, actives largely listed as inhibitors | 360,000 tested, 2.1% active | AID 504444; note: % is set by controls: 0 for no effect and ±100 for the full control effect; nearly all actives have a fitted effect of over 60% in size
#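 In this cell-based qHTS, ARE-driven firefly luciferase in A549 cells reports Nrf2 activity; the luminescent signal after BugLite lysis is the measured value, with a prior CellTiter-Fluor read for cell health.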
# A549 viability: A549 cytotoxicity, counter-screen for Nrf2 inhibitors; A549 ARE-Fluc cells, CellTiter-Fluor viability, 18-24 h; Potency, µM (series often up to 46 µM), for inactives: at the highest dose activity change, negative = cytotoxicity, actives largely listed as inhibitors; 390,000 tested, 0.16% active; AID 504648; note: % is set by controls: 0 for no effect and ±100 for the full control effect
#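 A549 ARE-Fluc cells in 5% FBS OPTI-MEM, 5000 cells/well, rested 2 h then exposed to compounds in concentration-response for 18-24 h at 37 °C. Viability by CellTiter-Fluor fluorescence (Ex 405/Em 525) after 30 min; luciferase luminescence (BugLite, 15 min, RT) read afterwards.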
# PINK1 modulator: changes PINK1 expression. PINK1 immunofluorescence, high-content cytometry, 24 h. 410,000 tested, 0.2% active. Potency, µM (series often up to 76.6 µM), for inactives: at the top dose activation (PINK1 increase), usual class: activators. AID 624263; active = well fitted activation curve with a large enough effect; inconclusive = small, poorly fitted or top-dose-only effect; cell line not stated here; note: % of control where 0% means no effect; nearly all actives have a fitted effect of over 65% in size
#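 A stable cell line was treated with compounds at 5 concentrations for 24 hours, with CCCP as control. PINK1 levels and mitochondrial localization were measured by immunofluorescence with mitochondrial, cell and nuclear markers after fixation, read by laser-scanning cytometry.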
# Nrf2 ARE act: Nrf2 pathway activation | AREc32 ARE-luciferase reporter (MCF7-derived line), luminescence, 24 h | Potency, µM (doses to about 46.1 µM), without a hit: top-dose activation, actives largely listed as activators | 410,000 tested, 0.31% active; note: % of control where 0% means no effect; nearly all actives have a fitted effect of over 65% in size
#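 AREc32 cells carrying an ARE-driven firefly luciferase reporter were seeded at 1000 cells/well in OPTI-MEM with 5% FBS, then exposed to compound for 24 hr at 37 deg C. Luminescence was read with Steady-Glo after 30 min at RT.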
# Active calls of the source: *; ? = inconclusive; · = no result shown; ! = a repeat was not active; [ ] = another dose, or the depositor's remark. The list is not random: actives were taken first. Their share in the collection is about 2.4%. Unless noted, calls come from the whole dose curve; as a rule, active = well fitted curve in the direction sought with a large enough effect; inconclusive = small, poorly fitted or top-dose-only effect, or another doubt; inactive = no such curve, though single readings can be large; an effect the other way counts as inactive or inconclusive. Potency is the fitted concentration of half-maximal effect.
SMILES,Epigenetic derep,Nrf2 inh,A549 viability,PINK1 modulator,Nrf2 ARE act
Oc1ccc(CNc2ccc(F)cc2Cl)c2cccnc12,·,?,-16.7%,·,·
O=[N+]([O-])c1ccc(O/N=[N+](\[O-])N2CCCCC2)c([N+](=O)[O-])c1,·,·,·,-1.1%,·
COc1ccc(-n2c(=S)[nH]c3cc(C(=O)NCc4ccc(F)cc4)ccc3c2=O)c(OC)c1,·,16.4µM*,0.6%,9.9%,0.1%
O=S(=O)(NCc1ccncc1)c1ccc(S(=O)(=O)NCC2CCCO2)cc1 (stereo unspecified),0.3%,9.2µM*,-3.9%,·,0.4%
CC(C)(C)OC(=O)N1CCC(c2nnc(SCc3ccccc3)o2)CC1,-2.7%,11.6µM*,-12.8%,-0.7%,8.9%
CCOC(=O)c1ccccc1NC(=O)CSc1nc(=O)[nH]c2c1CCC2,-0.1%,·,-3.7%,0.7%,-0.3%
CC1Sc2ccc(S(=O)(=O)CCC(=O)N3CCN(c4cccc(Cl)c4)CC3)cc2NC1=O (stereo unspecified),·,16.4µM*,?,-0.5%,-0.5%
Cc1nn2c(SCC(=O)c3cccs3)cc(C(C)(C)C)nc2c1-c1ccccc1,1.3%,20.6µM*,?,6.3%,0.3%
O=C(NCCCSc1ccccc1)c1cc(Cl)ccc1O,·,-1.2%,3.1%,17.8µM*,1.7%
CCCNC(=O)Cn1c(=O)/c(=C\c2ccc(-c3ccc([N+](=O)[O-])cc3)o2)s/c1=C\C(=O)C(C)(C)C,0.199µM*,7.1%,1.6%,?,3.3%
C=CC[n+]1c(-c2ccc(OC)c(OC)c2)csc1NNC(=O)Nc1ccccc1,-1.4%,13µM*,?,·,17.1%
CC12C=C(/C=C/c3ccccc3)C(C)(C1)C(c1ccccc1)CC2=O (stereo unspecified),0.8%[10.1 µM],·,·,·,·
O=C(Cc1nnc(CNC(=O)c2ccccc2)s1)Nc1ccc(C(F)(F)F)cc1Cl,·,1.8%,-1.3%,·,·
CC(C)Oc1ccc(CN=C(N)N=C(N)N)cc1Cl,1.0%,14.6µM*,-16.7%,2.4%,-0.2%
CCN(CC)CCC(c1ccc(OC)cc1)c1c(OC)cc(OC)c2c(C)cc(=O)oc12 (stereo unspecified),·,-4.8%,11.6µM*,·,·
CCN(CC)CCn1nc(C)nc1-c1ccccc1O,0.0%,-25.6%,2.8%,1.1%[38.3 µM],-1.6%
Cc1ccc(C)c(C(=O)N2CCC(C3(c4ccccn4)NC(=O)N(CC4CCCO4)C3=O)CC2)c1 (stereo unspecified),·,·,·,-0.7%,·
O=C(CSc1nnc(-c2ccco2)c(-c2ccco2)n1)Nc1ccccc1,1.0%,-17.9%,-11.7%,-1.6%,12.6µM*
COc1cccc(C(=O)N(Cc2cc3cc4c(cc3nc2N(C)C)OCO4)CC2CCCO2)c1 (stereo unspecified),·,·,·,-0.7%,·
CCC1CN(Cc2cn[nH]c2-c2ccc(OC)cc2)Cc2cc(OC)ccc2O1 (stereo unspecified),·,·,·,5.6%,·
Cc1cccnc1CCNC(=O)CC1C(=O)NCCN1CC1CCCCC1 (stereo unspecified),3.2%,23.1µM*,1.9%,-0.3%,1.3%
CC(C)Cn1c(=O)c2sccc2n2c(CCCC(=O)Nc3ccc(Cl)cc3)nnc12,-1.9%,-28.5%,-7.7%,0.5%,-0.7%
COc1cc(F)c(S(=O)(=O)N2CCCN(S(=O)(=O)c3cccc(N)c3)CC2)c(F)c1,·,25.9µM*!,10.3%,·,·
COc1ccc(-c2cc(C)no2)cc1S(=O)(=O)N1CCN(c2ccc(C(C)=O)cc2)CC1,-4.3%,13µM*,-1.2%,1.8%,-0.3%
S=C(NCCCN1CCOCC1)N1CCN(c2nc(-c3ccc(Cl)cc3)cs2)CC1,3.3%,13µM*,?,1.8%,-2.8%
SMILES,Epigenetic derep,Nrf2 inh,A549 viability,PINK1 modulator,Nrf2 ARE act
Cc1cc(NC(=O)CSc2nc(-c3ccco3)cc(C(F)(F)F)n2)n(-c2ccccc2)n1,1.2%,?,?,7.6%,-0.6%
O=C(C1=C[C@@H](c2ccc(Br)cc2)C[C@@H](OCc2ccc(CO)cc2)O1)N1CCN(Cc2ccccc2)CC1,0.4%,20.6µM*,?,-0.6%,-3.4%
O=C(Nc1ccc(C(F)(F)F)cc1)c1csc(-c2ccncc2)n1,-0.5%,18.4µM*,-10.6%,-0.4%,8.1%
CC(=O)NC(Cc1ccc([N+](=O)[O-])cc1)C(=O)NCC(N)C(=O)c1ccccc1 (stereo unspecified),·,·,·,1.2%,·
CSc1nnc(-c2ccco2)c(-c2ccco2)n1,?,-1.9%,-9.9%,-2.3%,7.94µM*
CC[n+]1c(/C=C/c2c[nH]c3ccccc23)ccc2cc(C)ccc21,4.47µM*,?,?,4.4%,-0.8%
COc1ccc(Nc2cc(C)nc3ncnn23)c(OC)c1,-4.1%,-11.1%,1.5%,-0.2%,13.4%
CCSc1ncc(Cl)c(C(=O)N(Cc2ccccc2)Cc2ccco2)n1,1.2%,?,-0.2%,2.1%,0.4%
COc1ccc(-c2noc(C3CCCN(S(=O)(=O)c4cccc(Cl)c4C)C3)n2)cc1OC (stereo unspecified),-8.3%,?,-3.5%,-3.2%[38.3 µM],0.0%
S=C(NCC1CCCO1)N1CCN(c2nc(-c3ccc(Cl)cc3)cs2)CC1 (stereo unspecified),2.4%,16.4µM*,?,1.1%,5.3%
C=CCN(c1ccccc1)S(=O)(=O)c1cccc(C(=O)N2CC(C)CC(C)C2)c1 (stereo unspecified),·,20.6µM*,?,5.4%,5.4%
COc1ccc(C(C#N)=C2C=C(Cl)C(=NO)C=C2Cl)cc1,·,·,·,6.3%,11.2µM*
COc1ccc(C(=O)NCc2nnc(SC)n2-c2ccccc2C)c(OC)c1OC,·,·,·,-0.2%,·
CCC1CN(C(=O)NCc2ccc(F)cc2)c2cc(C)ccc2O1 (stereo unspecified),1.4%,20.6µM*,?,-0.2%,-0.2%
CCN(CC)c1ccc(/C=C/c2sc3ccccc3[n+]2CCCCI)cc1,·,·,·,31.6µM*,·
N#Cc1cccc(NCC(=O)Nc2cccc(S(=O)(=O)N3CCCCC3)c2)c1,·,?,-1.9%,5.7%,-0.2%
O=C1c2ccccc2NC(c2ccc(OCc3ccccc3)c(OCc3ccccc3)c2)N1Cc1ccco1 (stereo unspecified),·,-8.8%,-1.0%,1.8%,·
